Assay outcomes deposited in PubChem by several laboratories.
PLC-gamma1 inh: PLC-gamma1 enzyme inhibitors, primary screen, biochemical, fluorescence, purified enzyme. hit rate 0.84% among 370,000. inhibition, % at 12.2 µM. fluorogenic substrate. AID 720700, 2013. 1-phosphatidylinositol 4,5-bisphosphate phosphodiesterase gamma-1 (Homo sapiens), P19174; in the data active = inhibition above about 9.5%
PLC-beta3 inh: human PLC-beta3 inhibitors, primary screen, biochemical, fluorescence; Purified PLC-beta3, fluorogenic substrate; AID 720704, 2013; 1-phosphatidylinositol 4,5-bisphosphate phosphodiesterase beta-3 (Homo sapiens), Q01970; hit rate 0.18% among 370,000; inhibition, % at 12.2 µM;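 note: 0% = median of compound wells on plate and 100% = full blocker control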
FAS-TE inh: FAS thioesterase domain inhibitors, primary screen, biochemical, fluorescence intensity, uHTS | recombinant FAS-TE, OMFH fluorogenic substrate, fluorescence endpoint | inhibition, % at 15 µM | hit rate 0.67% among 360,000 | AID 602261, 2012;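 active = compounds whose normalised, plate-corrected inhibition of enzyme fluorescence in the single-dose primary screen is 50% or more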;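 note: 0% = DMSO with enzyme and 100% = substrate without enzyme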
Cardio protect: cardioprotection against H2O2-induced cell death, primary screen, uHTS, H9c2 cells, ATPLite luminescence. protection from H2O2 cell death, % at 20 µM. H9c2 cardiomyocytes, H2O2 injury protection, 2 h. hit rate 0.63% among 360,000;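 active = compounds giving at least 50% protection of heart cells from peroxide-induced death in the single-dose screen, raw or plate-pattern-corrected value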;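 note: 0% = DMSO wells with peroxide and 100% = DMSO wells without peroxide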
PLCg1 ctr: PLC-gamma1 enzyme inhibitors, counter-screen for PLC-beta3 inhibitor project, biochemical, fluorescence; shares compounds with PLC-gamma1 inh; purified PLC-gamma1, fluorogenic substrate; inhibition, % at 12.3 µM; hit rate 3.1% among 3,300; in the data active = inhibition above about 9.5%
PLCb3 confirm: PLC-beta3 inhibitor confirmation, biochemical, fluorescence, purified enzyme | shares compounds with PLC-gamma1 inh | fluorogenic substrate fluorescence | inhibition, % at 12.3 µM | hit rate 1% among 3,300
* = called active by the depositor; . = no result given. An excerpt weighted towards active compounds, which were near 2.2% of everything screened. Cut-off read from the data, not from the text of the source, unless noted: active = inhibition above about 11%; inactive = the rest.

SMILES | PLC-gamma1 inh | PLC-beta3 inh | FAS-TE inh | Cardio protect | PLCg1 ctr | PLCb3 confirm
CCN(CC)CCCn1c2c(c(SCC(=O)Nc3cc(C)cc(C)c3)nc1=O)CCC2 | 13* | 0 | -5 | -4 | 1 | -5
Cc1ccc(NC(=O)CSc2ccccc2)cc1S(=O)(=O)N1CCCCC1 | 3 | -1 | 22 | -16 | . | .
Cc1cc(OCCCC(=O)NCCc2ccccn2)ccc1Cl | 9.5* | -6 | -1 | -2 | -2 | -2
O=C(Nc1ccc(Nc2ccccc2)cc1)C1CC1 | 7 | 2 | -1 | -2 | . | .
Cc1cc(-c2nc(C)c(C(=O)NNS(=O)(=O)c3cccc(C(F)(F)F)c3)s2)no1 | 11* | 2 | -2 | 4 | -2 | -1
O=S(=O)(c1cc(O)ccc1O)c1cccc2c(S(=O)(=O)c3cc(O)ccc3O)cccc12 | 10* | 6 | 6 | 8 | 8 | 9
Cc1ccc(NC(=O)CSc2ccccc2)cc1S(=O)(=O)N1CCOCC1 | 12* | -2 | 3 | 2 | -32 | -3
C[C@@H]1NS(=O)(=O)[C@H]2C[C@@H]3C=C[C@]2(O3)[C@H]1OC(=O)c1ccc(C(C)(C)C)cc1 | 0 | -8 | -6 | -11 | . | .
N#Cc1c(NC(=O)CSc2nnnn2C2CCCC2)sc2c1CCCC2 | 10.0* | 0 | -9 | -13 | 2 | -6
COc1ccc(CC(=O)NCC2CCCN(Cc3cccc(C(F)(F)F)c3)C2)cc1 (stereo unspecified) | 11* | -3 | -2 | -6 | -7 | 0
Cc1cccc([C@H](NC(=O)OC(C)(C)C)C(=O)OC(C)(C)C)c1 | -2 | -3 | 4 | 3 | . | .
COc1ccc(-c2cc(C(=O)NNC(=O)c3csc(N4CCOCC4)n3)c3ccccc3n2)cc1OC | -127 | -119 | 2 | 44 | . | .
CN1C(=O)C(O)(CC(=O)/C=C/c2ccco2)c2ccccc21 (stereo unspecified) | 2 | 14* | -6 | -9 | -4 | -2
Cc1csc2nc(O)c(C(=O)NCCCN3CCCC3=O)c(=O)n12 | 9.7* | 4 | -2 | 0 | -7 | -4
O=C(CCCN1C(=O)/C(=C\c2ccco2)SC1=S)Nc1ccc(O)cc1C(=O)O | 9.6* | -25 | -1 | -2 | -11 | -24
CCN(CC)C(=O)C1=C(C)N(CCCN2CCCC2=O)C(=O)C(CC(=O)NCc2cccc3ccccc23)C1 (stereo unspecified) | 1 | 0 | -7 | -6 | . | .
CCC(C)NC(=O)C1c2ccccc2C(=O)N1Cc1ccc(F)cc1 (stereo unspecified) | 2 | -1 | -5 | 1 | . | .
C=CCC1CCCC(=O)N2CCCC12 (stereo unspecified) | 2 | 1 | -8 | 5 | . | .
O=C(NCc1ccccc1)O[C@H]1CC[C@@]23CCCN2C(=O)CCC[C@H]3C1 | -1 | 2 | . | . | . | .
CCN(CC)CCCn1c2c(c(SCC(=O)Nc3cc(C)on3)nc1=O)CCC2 | 0 | -4 | -3 | -1 | . | .
CN1C(=O)C(O)(CC(=O)/C=C/c2ccco2)c2cc(Br)ccc21 (stereo unspecified) | 0 | -3 | -4 | -13 | . | .
Cc1c(C(=O)NN)[nH]c2ccc([N+](=O)[O-])cc12 | 1 | 59* | 0 | 4 | -8 | -2
CCOC(=O)C1=CN(Cc2cccc(F)c2)S(=O)(=O)N(CC)C1CCc1ccccc1 (stereo unspecified) | 0 | 3 | 7 | -15 | . | .
Cc1cc(C(=O)N2CCC2(C)C(=O)Nc2ccc3[nH]ncc3c2)nn1C (stereo unspecified) | 3 | 15* | -10 | -1 | -7 | -5
COc1ccc(CCN(C(=O)c2snc(C(N)=O)c2N)C(C)C(=O)NC2CCCCC2)cc1OC (stereo unspecified) | -10 | -20 | -2 | 4 | . | .
SMILES | PLC-gamma1 inh | PLC-beta3 inh | FAS-TE inh | Cardio protect | PLCg1 ctr | PLCb3 confirm
CCN(Cc1nc2ccccc2c(=O)[nH]1)Cc1nc2cc(OC)c(OC)cc2c(=O)[nH]1 | 1 | -3 | -4 | 22 | . | .
Cc1cccc(S(=O)(=O)Nc2ccc3c(c2)OCCO3)c1 | 0 | -5 | -1 | -10 | . | .
CC(C)(C)C1CCC(C(=O)Nc2ccccc2)CC1 (stereo unspecified) | 11* | 5 | 10 | -4 | 6 | 13*
O=C(NC(=S)N1CCc2ccccc21)c1ccccc1Br | 11* | 5 | -7 | -3 | -3 | 4
Cc1cc(N2CCN(C(=O)OC(C)(C)C)C[C@@H]2C)ccc1N1CCN(Cc2ccccc2)[C@H](C)C1 | 9 | 0 | . | . | . | .
Cc1ccc(S(=O)(=O)N2CCOCC2)cc1NC(=O)c1cc2c(s1)CCC2 | 10* | 3 | 5 | 2 | -6 | -2
Cn1c(CNc2cccc(Cl)c2)nnc1SCC(=O)OC1CCCCC1 | -1 | -4 | 3 | -7 | . | .
CC(C)C#Cc1cnc2c(c1)C(=O)N([C@@H](C)CO)C[C@@H](C)[C@H](CN(C)Cc1cccc(F)c1)O2 | 1 | 3 | 7 | 3 | . | .
C[C@@H]1CN([C@@H](C)CO)C(=O)c2cc(NS(=O)(=O)c3ccc(Cl)cc3)ccc2O[C@H]1CN(C)Cc1ccncc1 | 1 | -1 | -14 | 1 | . | .
Cc1ccc(NC(=O)COC(=O)CC2CC3CCC2C3)cc1S(=O)(=O)N1CCOCC1 (stereo unspecified) | 11* | -2 | 22 | -6 | -6 | -4
CCc1c(C(=O)C(C)O)c2n3c1CCC[C@@H]3CC2 (stereo partly specified) | -7 | -8 | . | . | . | .
O=C(CNC(=O)c1ccc(Br)o1)NC12CC3CC(CC(C3)C1)C2 | 9.9* | 4 | -3 | 2 | 1 | 4
Cc1[nH]c(=O)c(C#N)c(C)c1CSc1ncccn1 | 12* | 6 | -3 | 14 | -6 | 0
CCNC(=S)NN=C1CCC(C(C)(C)C)CC1 (stereo unspecified) | 13* | -1 | 3 | -4 | -7 | -5
COc1ccc(OC)c(S(=O)(=O)N2CCC(C(=O)N3CCCCCC3)CC2)c1 | -1 | -6 | -2 | 1 | . | .
COc1ccc(-c2[nH][nH]c(=O)c2NC(=O)c2ccccc2Br)cc1 | 1 | -3 | -4 | -2 | . | .
Cc1nc(SCC(=O)Nc2cc(S(=O)(=O)N3CCOCC3)ccc2Cl)nc(C)c1C | 11* | -1 | 4 | 0 | -3 | 1
COc1cccc(CNCc2ccccn2)c1OC | 3 | 14* | -6 | 1 | -6 | -4
CC(=O)N(Cc1cccnc1)c1cccc(-c2nc3ccccc3s2)c1 | 9.8* | -3 | -1 | -9 | -5 | -6
COC(=O)[C@]12C[C@H](CC(=O)NCCC(C)C)C(=O)N(Cc3ccco3)C1=C[C@H](C(C)C)O[C@@H]2C1CC1 | 0 | 3 | . | . | . | .
COc1ccc(CC(=O)NCC2CCCN(Cc3ccc(F)c(OC)c3)C2)cc1 (stereo unspecified) | 0 | -2 | -3 | 2 | . | .
